Measurements reported in the supplement of paper PMC7156485.

Tests used:
Settings in all cases: concentration: 10 µM; 24 h
HCC1569 [1] = experiment: cell number relative to DMSO (% of DMSO); higher = more cells (less growth inhibition / toxicity)
Method in brief: (§1)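 After 24 h at 37 °C with compounds at 10 µM, in triplicate, HCC1569 and TDF cells were fixed with 3.7% formaldehyde. Immunostaining used a rabbit anti-H1.0 antibody and an AlexaFluor 647 secondary, with DAPI, and six fields per well were imaged at ×10. H1.0 nuclear intensity or cell number is presented as percent of the plate control, from the median of replicates, with HCC1569 values smoothed for positional effects.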

TDF [2] = experiment: as above
Method in brief: as §1

TDF [3] = experiment: H1.0 immunofluorescence intensity relative to DMSO (% of DMSO); higher = stronger H1.0 induction, active = 120 or more
Method in brief: as §1

HCC1569 [4] = experiment: H1.0 immunofluorescence intensity relative to DMSO (% of DMSO); higher = stronger H1.0 induction, active = 140 or more
Method in brief: as §1
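Wherever H1.0 immunofluorescence intensity relative to DMSO is given: TDF is a line of transformed human dermal fibroblasts of mesenchymal origin.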
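Wherever cell number relative to DMSO is given: TDF denotes transformed human dermal fibroblasts of mesenchymal origin.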

Row | SMILES | cell number (HCC1569 [1]) | cell number (TDF [2]) | H1.0 immunofluorescence intensity (TDF [3]) | H1.0 immunofluorescence intensity (HCC1569 [4])
1 | CC(C)Cn1cnc2c(N)nc3ccccc3c21 [Imiquimod] | 102 | 93.4 | 95.3 (inactive) | 108 (inactive)
2 | O=C(Oc1cc(S(=O)(=O)c2ccccc2)ccc1[N+](=O)[O-])c1ccc(Cl)cc1 [2-nitro-5-(phenylsulfonyl)phenyl 4-chlorobenzoate] | 99.5 | 87.8 | 96.7 (inactive) | 111 (inactive)
3 | COc1cc(O)c2c(=O)c(O)c(-c3ccc(O)c(O)c3)oc2c1 [Rhamnetine] | 91.7 | 89.5 | 93 (inactive) | 130 (inactive)
4 | CCC1(O)CC(OC2CC(N(C)C)C(OC3CC(O)C(OC4CCC(=O)C(C)O4)C(C)O3)C(C)O2)c2c(cc3c(c2O)C(=O)c2c(O)cccc2C3=O)C1C(=O)OC (centres undefined) [Aclarubicin] | 83.2 | 55.5 | 129 (active) | 210 (active)
5 | Cc1cc(C)c(C=C2C(=O)Nc3ccccc32)[nH]1 [VEGF Receptor 2 Kinase Inhibitor III] | 100 | 105 | 91.1 (inactive) | 108 (inactive)
6 | CC(=O)Nc1ccc(CC(=O)O)cc1 [Actarit] | 100 | 103 | 97.2 (inactive) | 96.5 (inactive)
7 | Cc1[nH]c(C=C2C(=O)Nc3ccc(S(=O)(=O)N(C)c4cccc(Cl)c4)cc32)c(C)c1C(=O)N1CCN(C)CC1 [Met Kinase Inhibitor] | 81.6 | 59.6 | 92 (inactive) | 149 (active)
8 | COc1ccc2cc(CCC(C)=O)ccc2c1 [Nabumetone] | 107 | 97.4 | 93.8 (inactive) | 111 (inactive)
9 | C=Cc1c(C)c2cc3[nH]c(cc4nc(cc5nc(cc1[nH]2)C(C)=C5CCC(=O)O)C(CCC(=O)O)=C4C)c(C)c3C=C [Protoporphyrin IX disodium] | 103 | 86.7 | 100 (inactive) | 100 (inactive)
10 | NC(N)=NC(=O)c1nc(Cl)c(N2CCCCCC2)nc1N [5-(N,N-hexamethylene)amiloride] | 96 | 85.1 | 113 (inactive) | 100 (inactive)
11 | N#Cc1c(N(CC(=O)[O-])CC(=O)[O-])sc(C(=O)[O-])c1CC(=O)[O-].[Sr+2].[Sr+2] | 100 | 109 | 86.6 (inactive) | 105 (inactive)
12 | CC(C)(C)c1ccc(S(=O)(=O)NCc2ccc(C(=O)Nc3cccnc3)cc2)cc1 | 98.2 | 108 | 86.8 (inactive) | 107 (inactive)
13 | CCCc1nc(C)c2c(=O)nc(-c3cc(S(=O)(=O)N4CCN(CC)CC4)ccc3OCC)[nH]n12 [Vardenafil] | 105 | 108 | 91 (inactive) | 100 (inactive)
14 | c1ccc(-c2[nH]ncc2-c2ccnc3ccccc23)nc1 [TGF-b RI Kinase Inhibitor] | 102 | 103 | 91 (inactive) | 110 (inactive)
15 | COC(=O)C1=C(C)NC(C)=C(C(=O)OCCN(C)Cc2ccccc2)C1c1cccc([N+](=O)[O-])c1.Cl (centres undefined) [Nicardipine.HCl] | 96.8 | 100 | 98.7 (inactive) | 107 (inactive)
16 | CCCCCC(O)C=CC1OC(=O)CC(O)C1CC=CCCCC(=O)O (centres undefined) [11-Dehydro-thromboxane B2] | 100 | 97 | 98.6 (inactive) | 102 (inactive)
17 | CCCC(=O)NCCc1c2n(c3ccc(OC)cc13)Cc1ccccc1-2 | 92.4 | 99.3 | 97.1 (inactive) | 108 (inactive)
18 | Cc1[nH]c2ccccc2c1CCNC(=O)c1cccs1 [N-[2-(2-methyl-1H-indol-3-yl)ethyl]-2-thiophenecarboxamide] | 102 | 95.5 | 97.1 (inactive) | 92.8 (inactive)
19 | N#Cc1c(-c2ccccc2)cc(-c2cc(Br)ccc2O)[nH]c1=O [PIM1 Kinase Inhibitor II] | 103 | 105 | 93.5 (inactive) | 114 (inactive)
20 | CCCCCC=CCC=CC=CC=CC(SCC(NC(C)=O)C(=O)O)C(O)CCCC(=O)O (centres undefined) [N-Acetyl-leukotriene E4] | 103 | 102 | 92 (inactive) | 100 (inactive)
21 | COc1ccc(C2CC(=O)c3c(O)cc(OC4OC(COC5OC(C)C(O)C(O)C5O)C(O)C(O)C4O)cc3O2)cc1O (centres undefined) [Hesperidine] | 107 | 102 | 93.2 (inactive) | 84.8 (inactive)
